# Measurements taken from PubChem BioAssay AID1578 (Sanford-Burnham Center for Chemical Genomics, 2009).
# In all, about 290,000 compounds went through this assay and about 3,000 (1%) were called active. The list comes from a sample in which actives are over-represented; it also holds similar structures and randomly drawn compounds. Values without a mark were called inactive. No stated cut-off is given here; in the data, active means inhibition mostly above about 36% (no sharp cut-off); inactive means mostly below about 34%.
# Assay: inhibition of NOD1-driven NF-kB reporter – cell-based, luminescence, uHTS, primary screen (AID 1578);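 further: HEK-293T reporter cells stimulated with the NOD1 agonist gamma-tri-DAP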
# Details: NOD1-driven NF-kB luciferase reporter cells, at 4 µM, active compounds read high
row,SMILES,inhibition
1,O=C(Cc1ccc([N+](=O)[O-])cc1)NCc1ccc2c(c1)OCO2,-15.5%
2,O=C(O)c1cccnc1SCC(=O)C12CC3CC(CC(C3)C1)C2,-9.5%
3,CC(=O)c1cccc(Nc2ccc(-c3ccccc3F)nn2)c1,-57.9%
4,COc1ccc2[nH]c(C)cc(=O)c2c1,-7.4%
5,N#CCSc1nc2ccccc2c(=O)n1CCC(=O)NCCc1ccccc1,32.7%
6,CCOC(=O)c1cnc2ccc(OCC)cc2c1NCCN1CCOCC1,-21.5%
7,Cc1[nH]c(C)c(S(=O)(=O)NCc2ccc(Cl)cc2)c1C(=O)N1CCCC1,-23.5%
8,O=C(O)c1ccc(N2C(=O)/C(=C/C=C/c3ccccc3)SC2=S)cc1,-13.7%
9,O=C(CCC(=O)OCC(=O)c1ccc(-c2ccccc2)cc1)Nc1cccc(Cl)c1,7.8%
10,CCOC(=O)c1c(-c2ccc(C)o2)csc1NC(=S)NC(=O)c1ccc(F)cc1,37.3%
11,CCOC(=O)c1ccc(NC(=S)NCCc2ccccc2)cc1,0.7%
12,CC/C(=N\NC(=S)Nc1cccc(C)c1)c1ccccc1,48.5% (active)
13,Cc1ccc(NS(=O)(=O)c2ccc3[nH]c(=O)[nH]c3c2)c(C)c1,-12.1%
14,COc1ccc(/C=N/NC(=O)C2C(C=C(Cl)Cl)C2(C)C)c(OC)c1 (stereo not drawn),-24.6%
15,COC(=O)c1ccccc1NS(=O)(=O)c1ccc(NC(C)=O)cc1,0.6%
16,CN(CC(=O)Nc1ccccc1Cl)C1CCCCC1,-46.1%
17,COc1ccc(-c2noc(N3CCC(C(=O)NCc4ccccc4Cl)CC3)n2)cc1,49.5%
18,CCCCN(C)CCNC(=O)c1cc2c(=O)[nH]c3ccccc3c2n1C,-7.1%
19,CC(=O)c1c(O)ccc2c(-c3ccccc3)cc(=O)oc12,13.4%
20,Cc1cc(C)c(C#N)c(SCc2cc3c(cc2Cl)OCO3)n1,26.9%
21,O=C(Nc1ccc([N+](=O)[O-])cn1)c1ccc2c(c1)OCO2,-49.4%

row,SMILES,inhibition
1,NC(=S)NN=C1c2cc(OCCN3CCOCC3)ccc2-c2ccc(OCCN3CCOCC3)cc21,42.8% (active)
2,CC1Cc2ccccc2N1c1ncnc2c1nnn2Cc1ccccc1 (stereo not drawn),-0.2%
3,Cc1ccc(CNC(=O)c2ccccc2NS(=O)(=O)c2ccc(Cl)nc2)cc1,5.6%
4,c1ccc(CN2C3=NCCCN3c3ccccc32)cc1,-21.5%
5,Cc1ccc(C2=NN(C(=O)CCC(=O)O)C(c3cccs3)C2)cc1 (stereo not drawn),-4.3%
6,CCCCn1c2c(c(=N)c3ccccc31)CCC2,-6.7%
7,O=c1[nH]c(CSc2ncnc3sc(-c4ccccc4)cc23)nc2ccccc12,6.6%
8,COc1ccccc1/C=C/CN1CC(C)OC(C)C1 (stereo not drawn),-19.9%
9,Cc1cc(C(=O)COC(=O)c2ccc3c(c2)OCO3)c(C)n1Cc1cccs1,-27.2%
10,COc1ccc(OC)c(CCNC(=O)c2ccccc2NC(=O)C2=C(C)OCCS2)c1,-12.2%
11,CC(C)Cn1c(SCC(=O)N2CCCc3ccccc32)nc2ccccc2c1=O,-2.1%
12,Cn1nnnc1N=N/C(=N/Nc1ccccc1)c1ccccc1,-8.4%
13,CC(C)(C)NC(=O)CSc1nc2scc(-c3ccccc3)c2c(=O)[nH]1,25.7%
14,O=c1c(Cc2ccc(F)cc2)c(O)ccn1C1CCCCC1,-17.4%
15,CCOC(=O)c1ccc2ncc(C(=O)OCC)c(Nc3ccc(N4CCOCC4)cc3)c2c1,107% (active)
16,Cc1ccccc1NC(=S)N1CCN(Cc2ccc3c(c2)OCO3)CC1,-15.3%
17,CCOCCCNC(=O)c1ccc(N2CC3CC(C2)c2cccc(=O)n2C3)c(NC(=O)Nc2cccc(OC)c2)c1 (stereo not drawn),-1.7%
18,CN(C)Cc1c(O)ccc2c(-c3ccccc3)cc(=O)oc12,-22%
19,O=C(NCc1cccnc1)C1CCCN(S(=O)(=O)c2cccc3nsnc23)C1 (stereo not drawn),-7.8%
20,O=C1c2ccccc2C2=Nc3ccccc3SC(c3ccccc3F)C12 (stereo not drawn),36.8%
21,Cc1ccc(N/C(=C\C(=O)c2ccccc2)C(=O)O)cc1,-33.5%

row,SMILES,inhibition
1,COc1ccc(CNC(=O)CN(Cc2ccc(Cl)cc2)C(=O)c2csnn2)cc1,-9%
2,O=C(Nc1ccc(Cl)cc1)Nc1cc([N+](=O)[O-])ccc1F,30.3%
3,O=C(O)c1ccc(C=C(c2nc3ccccc3s2)c2nc3ccccc3s2)cc1,63.5% (active)
4,Cc1ccc(-c2nc3ccc(Cl)cc3c(=O)n2O)cc1,1.3%
5,O=C(O)c1ccc(-n2cc(-c3cc4ccccc4oc3=O)[nH]c2=S)cc1,-7.2%
6,COC(=O)C1CCN(C(=O)/C(C)=C\c2ccccc2)CC1,-32.2%
7,Cc1oc2ccc(O)c(CN(C)C)c2c1C(=O)c1ccccc1,-26.2%
8,CC(=O)N1CCc2cc(S(=O)(=O)Nc3ccc(C)cc3)ccc21,0%
9,CCn1ncc(Br)c1C(=O)Nc1sc2c(c1C(N)=O)CCC2,77.1% (active)
10,Oc1c(Br)cc(/C=N/n2c(-c3ccccc3)n[nH]c2=S)c(Br)c1O,-1.1%
11,Cc1nc(N2CCN(S(=O)(=O)c3ccc(Br)cc3)CC2)c2c(C)c(C)sc2n1,3.7%
12,CCNC1=C(Cl)C(=O)c2ccccc2C1=O,4.8%
13,O=C(COC(=O)Cc1ccc(Br)cc1)NCc1ccc(F)cc1,48.2% (active)
14,O=S1(=O)CCOCCCN1Cc1cccc(C(F)(F)F)c1,56.8% (active)
15,C=C1C(=O)O[C@@H]2[C@H]1[C@@H](OC(=O)/C(C)=C/C)C/C(C)=C\C(=O)/C=C(\C)[C@@H]2O,54.7% (active)
16,Cc1sc(NC(=O)CSc2nc(O)cc(=O)[nH]2)nc1-c1ccccc1,-24.3%
17,COc1ccc(/C=N/NC(=O)COc2ccc(Cl)cc2Cl)cc1Cn1nc(C)cc1C,-18%
18,Cc1nnc(NC(=O)CN2CCN(Cc3c(Cl)cccc3Cl)CC2)s1,2.8%
19,Cn1ccs/c1=N\C(=O)Nc1ccccc1,-7.2%
20,COc1ccc(C(=O)/C=C/C(=O)N(CC(=O)NCCC(C)C)Cc2cccs2)c(O)c1,86.8% (active)
21,Cc1cc(Cl)ccc1C(=O)C1CCCN(C(=O)c2cscn2)C1 (stereo not drawn),-13.1%
